Out of some 91,000 compounds screened, about 160 (0.18%) were called active. Shown is part of a subset that was picked to be rich in actives. Values without a mark were called inactive.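 How the source made its calls: active means inhibition above the batch mean plus 3 SD and confirmed as a hit by visual image inspection (cut at about 30% in these data, passing the limit was not always enough); inconclusive means above the inhibition threshold but rejected on visual inspection; inactive means the rest.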

The assay is described as follows: modifiers of F-actin cytoskeleton organization, primary screen, imaging, HUVEC, phalloidin staining, high-content imaging (AID 836). Particulars: HUVEC TNFa F-actin phalloidin imaging, at 2 µM, active compounds read high.
By inhibition is commonly meant the change of the read-out against control, counted positive when it falls. `CCOC(=O)CC(=O)CSc1nc(-c2ccccc2)cc(-c2ccc(Cl)cc2)c1C#N`: the inhibition was -2.9%. Turning to `O=[N+]([O-])c1cccc(-c2nnc3c4ccccc4c4ccccc4n23)c1`, the inhibition was 5.3%.

As for `Cc1cccc(N(CC(=O)Nc2ccc(-c3nc4ccc(C)cc4s3)cc2)S(C)(=O)=O)c1`, the inhibition was 29.8%. Under `CCn1cc(C(=O)N/N=C(/C)c2ccc(F)cc2)c(=O)c2cc(F)c(N3CCCC3)cc21` stands 15.8%. The value for `Cc1ccccc1NC(=O)c1ccccc1NS(=O)(=O)c1cccc2cccnc12` was -7.4%; that for `COC(=O)C(C)Oc1ccc2c(-c3cccc([N+](=O)[O-])c3)cc(=O)oc2c1` (centres undefined) was 19.5%; that for `CC(Oc1ccc(F)cc1F)C(=O)/C=C/N(C)C` (centres undefined) was -4.4%. Under `Cc1[nH]n(-c2ccccc2)c(=O)c1CCOC(=O)c1ccc(C(F)(F)F)cc1` stands -0.4%; under `COc1ccc([N+](=O)[O-])cc1NC(=O)CCc1ccccc1`, 9.1%; under `C/C(=N/NC(=O)c1ccc(NC(=O)c2ccc(F)cc2)cc1)c1ccccc1`, -18.2%.

`CCCCCCOC(=O)NCC(O)c1ccccc1` (centres undefined): the inhibition was 61.8% (active).

For the compound `O=C1c2ccccc2C(=O)N1CC1c2ccccc2CCN1S(=O)(=O)c1ccccc1` (centres undefined), the inhibition is 24.7%. The value for `O=C(O)c1ccccc1NC(=S)NC(NC(=O)c1ccccc1[N+](=O)[O-])C(Cl)(Cl)Cl` (centres undefined) was -20.2%; that for `Cc1ccc(-c2nnc(-n3nnc4ccccc43)c3ccccc23)cc1` was -2%; that for `Cc1occc1C(=O)NNC(=S)NCC(C)C` was -20.3%. Under `Oc1ccccc1/C=N/n1c(-c2cccs2)n[nH]c1=S` stands -11.3%; under `O=C1CCCC2=C1C(c1ccccc1)n1c(s/c(=C/c3cccc(F)c3)c1=O)=N2` (centres undefined), 0.6%; under `Cc1ccc(NC(=S)N/N=C2/CCCc3c(C)cc(C)cc32)cc1`, 13.9%. As to `N#C/C(=C(/O)Cc1cccc2ccccc12)c1nc2ccccc2s1`, the inhibition was 18.2%. Under `COc1cccc(NC(=O)C2c3cc(OC)c(OC)cc3C(=O)N(C)C2c2cccnc2)c1` (centres undefined) stands 29%; under `CCOC(=O)NNC(=O)c1ccc(Cl)cc1`, 18%; under `Cc1ccc(S(=O)(=O)N(CC(=O)NCCSC2CCCCC2)c2ccccc2F)cc1`, 1.5%.

For `COCCCn1c(SCc2cccc(OC)c2)nc2cc(OC)c(OC)cc2c1=N`, the inhibition is 3.7%. Under `O=C(CSc1ccccc1)Nc1ccc(NC(=O)c2ccco2)cc1` stands 20.5%. Under `COc1cc(C(=O)NC(=S)NCc2ccco2)cc(OC)c1OC` stands -26%. Under `NC(=O)COc1ccc(/C=N/NC(=O)C2CCCN2S(=O)(=O)c2ccc(Cl)cc2)cc1` (centres undefined) stands -7.7%; under `FC(F)(F)c1cccc(-c2cc3ccccc3nc2N2CCCC2)c1`, -10%. For the compound `C=CCn1c(-c2ccc(Cl)cc2)ccc(C#N)c1=O`, the inhibition was -30.7%. Under `Cc1ccc(NC(=S)NC2CCCC2)cc1` stands 0.9%; under `CC1=C(C(=O)Nc2ccc(Cl)cc2)C(c2ccco2)NC(=O)N1` (centres undefined), -60.1%. Under `Cn1c2ccccc2n2c(=O)c(=O)n(CC(=O)c3ccc(F)cc3)nc12` stands -17.3%. `O=C(c1ccccc1)c1cc(-c2ccccn2)c(N2CCOCC2)s1`: the inhibition was -8.8%. The value for `O=C(CSCc1ccc([N+](=O)[O-])cc1)NCCSCc1ccccc1` was -4.8%. For the compound `CCOC(=O)C1=C(CN2CCc3ccccc32)NC(=O)NC1c1cc(C)ccc1C` (centres undefined), the inhibition was -13.1%.

For the compound `CCn1c(SC)nc(O)c(C(c2ccc(OC)c(O)c2)c2c(O)nc(SC)n(CC)c2=O)c1=O`, the inhibition was 10.2%. The value for `Cc1nc(C)c(C(=O)N(c2ccc(C)c(C)c2)C(C(=O)NCc2ccco2)c2ccccc2)s1` (centres undefined) was 29.1%; that for `COc1ccc(O)c(C(=O)c2cnc3onc(C(C)C)c3c2)c1` was 0.9%. Take `COc1ccc(C(=S)Nc2ccccc2)cc1`: the inhibition is 2.8%. The value for `COc1cc(C2C(C(=O)OCCC#N)=C(C)NC3=C2S(=O)(=O)c2ccccc23)cc(OC)c1OC` (centres undefined) was -21.9%.

In the case of `COc1ccccc1OCCNc1cc(N2CCOCC2)ccc1[N+](=O)[O-]`, the inhibition is 5.1%. With `COc1ccc2c(c1OC)C(=O)c1ccccc1C2=O`, the inhibition was 1%. Under `Cc1ccc(N2CCN(/N=C/c3cccs3)CC2)cc1` stands -35.9%; under `Cc1cc(N=CC2=C(O)CCCC2=O)no1`, 3.6%; under `C=CCn1c(Oc2ccc(C(=O)OC)cc2)nc2c1c(=O)n(C)c(=O)n2C`, 13.6%. The value for `COc1ccc(-c2nnc(SCC(=O)NC3CCCCC3)o2)cc1OC` was 30.5% (active); that for `COC(=O)c1ccc(C(=O)OC)c(NC(=S)N2CCCCC2)c1` was -4.3%.

As to `Cc1cccc(-n2cnc(C(=O)Nc3cccnc3)c2)n1`, the inhibition was 1.4%. Consider `Cc1c(CCO)c(=O)[nH]n1C(=O)c1c(F)cccc1F`, for which the inhibition was 14.6%. The value for `CCc1cccc2c(C=C(C#N)C#N)cn(CC(=O)N3CCCCC3)c12` was 9.3%; that for `O=c1oc2c(Cl)cc(Cl)cc2cc1-c1nnc(Nc2ccccc2F)s1` was 5%. In the case of `CCCCCOC(=O)NCCOC(=O)Nc1ccc(C(=O)OCC)cc1`, the inhibition is 8%. Under `COc1ccc(C(=O)c2c(C)oc3cc([N+](=O)[O-])c(O)c([N+](=O)[O-])c23)cc1` stands 3.1%; under `O=C(Nc1cccc2ncccc12)C(Cl)(Cl)Cl`, 17.1%; under `Cc1ccc(-c2nnc(C)c(N3CC(C)OC(C)C3)n2)cc1` (centres undefined), 9.5%. Turning to `Cc1ccc(C)c(NC(=O)C2Cc3ccccc3CN2C(=O)OCc2ccccc2)c1` (centres undefined), the inhibition was 26.6%. For `N#C/C(=C/c1ccc(Cl)cc1)NC(=O)c1ccccc1`, the inhibition was -6.5%. The value for `CSCc1cc(N2CCOCC2)nc(SCc2ccc(Cl)cc2Cl)n1` was 3.4%; that for `CC(=O)c1nn(-c2cccc(Br)c2)cc1C(=O)c1cccc2ccccc12` was 18.2%; that for `COc1ccc(Nc2nc(-c3ccccc3)cs2)cc1` was 11.3%. On to `CCCNC(=S)NC1CC2CCCC(C1)N2CC(C)C` (centres undefined), for which the inhibition is 14.2%. The value for `Cc1cccc(COc2ccccc2/C=N/Nc2ccc([N+](=O)[O-])cc2)c1` was 15.8%; that for `O=C(Cn1ccc([N+](=O)[O-])n1)NCc1cccs1` was -5.1%. Consider `COc1cccc(/C=N/NC(=O)c2cccc([N+](=O)[O-])c2)c1OS(=O)(=O)c1ccc(C)cc1`, for which the inhibition is -0.8%.

Take `Cc1ccc(OCC(=O)Nc2cccc3c2CCCC3)cc1C`: the inhibition was -5.6%. With `CC(C)(C)NS(=O)(=O)c1ccc(NC(=O)NC2CCCCC2)cc1`, the inhibition is 2.8%.

As for `CCOC(=O)N1CCN(c2c(NCCCN3CCCC(C)C3)c(=O)c2=O)CC1` (centres undefined), the inhibition is 8.2%.

For the compound `O=C(Nc1nc(-c2ccc3c(c2)OCO3)cs1)c1ccncc1`, the inhibition was -6.9%. Under `Cc1ccc(-c2nc3ccccc3[nH]2)cc1NC(=O)c1sc2ccccc2c1Cl` stands -19%.

On to `COC(=O)c1c(CCl)noc1C(=O)NC(C)C`, for which the inhibition is -7%. Under `Cc1ccc(C(=O)N/C(=C/C=C/c2ccccc2)C(=O)NCc2ccco2)cc1` stands 19.4%. The value for `CCOC(=O)CSc1nc2sc3c(c2c(=O)[nH]1)CC(C)(C)OC3` was 4.9%; that for `Fc1ccccc1COc1ccccc1CNCc1ccncc1` was -4.1%. The value for `O=C(O)COc1ccc(-c2nccc(-c3cccs3)n2)cc1` was 29.5%; that for `C=CCn1c(SCC(=O)c2c(N)n(C)c(=O)n(C)c2=O)nc2sc(CC)cc2c1=O` was 2%. Take `C=CCNC(=O)c1sc(SC)cc1-c1ccc(Cl)cc1`: the inhibition is 7.4%.

In the case of `COc1ccc(Oc2c(Cl)cnn(-c3ccccc3)c2=O)cc1`, the inhibition was -7.9%.

For `CC(C)C(C)NC(=O)COc1ncnc2ccccc12` (centres undefined), the inhibition was 2.1%. Consider `CN(C)Cc1ccccc1C1(O)c2ccccc2CSc2ccccc21` (centres undefined), for which the inhibition is -10.2%. The value for `CC(=O)N1Cc2ccccc2CC1C(=O)O` (centres undefined) was -11.9%; that for `CC(C)(C)Cc1nnc(NC(=O)c2cc(-c3ccccc3)nc3ccccc23)s1` was 15.7%. Under `CC(CNc1ccc([N+](=O)[O-])cc1)NC(=O)c1ccccc1Br` (centres undefined) stands -6.1%. In the case of `COc1cc(/C=C(/NC(=O)c2ccccc2)C(=O)Nc2cccc(O)c2)c([N+](=O)[O-])cc1OC`, the inhibition is 7.4%. As for `CC1CCc2c(c3ccccc3[nH]c2=O)O1` (centres undefined), the inhibition was 3%. The value for `Cc1ccc(SCC(=O)NC(=O)NCc2ccco2)c(C)c1` was 1.6%.

For the origin of these results see PubChem BioAssay AID836 (Columbia University Molecular Screening Center, 2007).
